# PubChem BioAssay (NCI)
# About 79,000 compounds went through this panel and 15% of them were active in at least one assay; those are over-represented in the sample as a whole. Values without a mark were called inactive. Activity calls are given as the source filed them. Cut-off read from the data, not from the text of the source: active = growth inhibition above about 70%; inactive = the rest.
# Experiments:
# [1] = NCI Yeast Anticancer Drug Screen. Data for the rad50 strain (AID 155);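 note: 0% = growth of vehicle-only cultures of the same strain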; conditions: S. cerevisiae rad50 strain growth inhibition, stronger effect = higher value
# Summary of the method: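 DNA repair mutant yeast, compound exposure, growth read-out; inhibition is taken relative to vehicle.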
# [2] = NCI Yeast Anticancer Drug Screen. Data for the mec2-1 strain (AID 157); conditions: S. cerevisiae mec2-1 strain, stronger effect = higher value
# Summary of the method: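 Using mec2-1 yeast: add compound, measure growth, express inhibition versus vehicle-treated cultures.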
# [3] = NCI Yeast Anticancer Drug Screen. Data for the sgs1 mgt1 strain (AID 161);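 note: 0% = growth of cultures given vehicle only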; conditions: S. cerevisiae sgs1 mgt1 strain, stronger effect = higher value
# Summary of the method: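 Percent growth inhibition was derived by comparing compound-exposed mutant yeast with vehicle-exposed cultures. The strain carries alterations in DNA damage repair.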
# [4] = NCI Yeast Anticancer Drug Screen. Data for the cln2 rad14 strain (AID 165);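 note: 0% = growth equal to vehicle treated cultures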; conditions: S. cerevisiae cln2 rad14 strain, stronger effect = higher value
# Summary of the method: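 Yeast strain cln2 rad14, bearing defects in cell cycle control and DNA repair, serves as the test system; values reflect growth inhibition compared with vehicle.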
# [5] = NCI Yeast Anticancer Drug Screen. Data for the bub3 strain (AID 167); conditions: S. cerevisiae bub3 mutant strain, stronger effect = higher value
# Summary of the method: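 In this screen, a yeast mutant lacking normal mitotic checkpoint function is challenged with compound. Relative growth versus vehicle gives the inhibition value.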
# [6] = NCI Yeast Anticancer Drug Screen. Data for the mlh1 rad18 strain (AID 175); conditions: S. cerevisiae mlh1 rad18 strain growth inhibition, stronger effect = higher value
# Summary of the method: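 Steps: expose repair-defective yeast to compound; measure growth; express inhibition against vehicle-treated controls.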
# [7] = at 5.0 µM (retest, dose inferred, filed as 0.5)
# [8] = at 50.0 µM (retest, dose inferred, filed as 5.0)
Compound,"growth inhibition [1, 7] [%]","growth inhibition [1, 8]",growth inhibition ([1]; at 50.0 µM),"growth inhibition [2, 7] [%]","growth inhibition [2, 8]",growth inhibition ([2]; at 50.0 µM),"growth inhibition [3, 7] [%]","growth inhibition [3, 8]",growth inhibition ([3]; at 50.0 µM),"growth inhibition [4, 7] [%]","growth inhibition [4, 8]",growth inhibition ([4]; at 50.0 µM),"growth inhibition [5, 7] [%]","growth inhibition [5, 8]",growth inhibition ([5]; at 50.0 µM),"growth inhibition [6, 7] [%]","growth inhibition [6, 8]",growth inhibition ([6]; at 50.0 µM)
O=S(=O)(Nc1ccccn1)c1ccc(N=Cc2c3ccccc3nc3cc(Cl)ccc23)cc1,2,27%,98.8% (active),5,18%,85.8% (active),1,1%,99.2% (active),4,-17%,97.5% (active),9,6%,57.6%,5,6%,98.2% (active)
COC(=O)/C(C(C)=O)=C(\OC(C)=O)c1ccc(OC)c(OC)c1,-14,80% (active),93.5% (active),-11,93% (active),91% (active),-5,88% (active),46.2%,-11,85% (active),95.5% (active),-2,86% (active),98.1% (active),-19,91% (active),60%
O=Cc1ccc2ccc3ccccc3c2c1,-8,85% (active),85.9% (active),8,66%,41.4%,6,56%,79.1% (active),-19,94% (active),21.2%,-27,95% (active),70.8% (active),-7,93% (active),84.9% (active)
CC(CC(=O)c1ccc2sc3ccccc3c2c1)C(=O)O (stereo unspecified),6,35%,58.4%,-4,47%,33.6%,14,62%,49.2%,-2,24%,60.4%,-2,21%,27.3%,,,
COc1ccc(N=N/N=c2\sc3cc(Cl)ccc3n2C)cc1,29,57%,36.9%,18,43%,6.15%,21,42%,-30.4%,28,56%,30.4%,21,62%,5%,28,63%,38.2%
CC(=O)c1c(O)c(C)c(O)c2c1OC1=CC(=O)c3c(C)noc3C12C (stereo unspecified),-1,10%,24.9%,-3,7%,26.1%,-2,10%,-2.55%,10,16%,25.3%,-9,1%,12.8%,-1,10%,54.1%
C/C=C/C(=O)N1c2ccccc2CC1c1c(C)[nH]c2ccccc12 (stereo unspecified),7,90% (active),94.3% (active),3,96% (active),94.8% (active),3,95% (active),94.3% (active),2,86% (active),96% (active),6,86% (active),95.5% (active),22,96% (active),96.6% (active)
Cc1cc(O)c(NCCN(C)C)c2c(=O)c3ccccc3sc12,18,97% (active),98.5% (active),7,97% (active),99.1% (active),8,98% (active),98.8% (active),12,97% (active),97.8% (active),6,94% (active),98% (active),5,97% (active),98.7% (active)
Cc1[nH]c2c(C)c3c([nH]c4ccc(Cl)cc43)c(C)c2c(=O)c1C,-8,12%,61.1%,-24,0%,14.2%,-14,3%,23.9%,-17,6%,13.7%,-10,-3%,8.65%,,,
